IL-1B inflam inh: blocks inflammasome-driven IL-1 beta release. activity change, % at 57.5 µM. THP-1 LPS/ATP IL-1B secretion, AlphaLISA, 16 h; stronger effect = lower value. 4.7% of 360,000 active; in the data active = activity change below about -50%; inconclusive = mostly about -30% to -49%
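THP-1 cells pretreated 1 hr with compounds (up to 57.5 uM final), then stimulated with LPS (250 ng/mL final) plus ATP (1.25 mM final); secreted IL-1B measured by AlphaLISA after 16 hr, decreased signal indicating inhibition.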
HT1080 IDH1KD tx: toxicity to HT-1080 IDH1 knockdown cells (counter line); HT-1080 IDH1 knockdown viability, ATP luminescence, 48 h; Potency, µM (highest dose often 46.1 µM), without a hit: at the highest dose activity, negative = toxicity, actives largely listed as cytotoxic; 2% of 360,000 active; AID 686971;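 also: potency is read from the fitted curve at half-maximal effect; 0% = DMSO wells and -100% = cell-free medium wells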
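CellTiter-Glo luminescence after 48 h compound exposure at 37 degrees C of IDH1-knockdown HT-1080 cells in 5% FBS RPMI. %Activity scaled between DMSO wells and cell-free media wells, with curves fitted and assigned curve classes.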
TDP1 cell noCPT: qHTS for Inhibitors of human tyrosyl-DNA phosphodiesterase 1 (TDP1): qHTS in cells in absence of CPT; DT40 Tdp1-/- hTDP1 cells, no CPT, ATP luminescence, 48 h; Potency, µM (doses to about 46.2 µM), without a hit: at the highest dose activity change, negative = growth inhibition, usual class: inhibitors; 15% of 420,000 active; AID 686978, 2013; also: potency is read from the fitted curve at half-maximal effect; nearly all actives have a fitted effect of over 55% in size
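Compound effects on proliferation are scored in DT40 Tdp1-/-;hTDP1 cells in the absence of CPT. ATP levels (CellTiter-Glo luminescence) are recorded after a ≥48 hr, 37 °C incubation.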
HT1080-NT tox: kills 2HG-producing HT-1080-NT fibrosarcoma cells; Potency, µM (top dose mostly 46.1 µM), inactives show top-dose activity, negative = less viability, most hits filed as cytotoxic; 1.6% of 360,000 active; AID 686970; HT-1080-NT fibrosarcoma viability, CellTiter-Glo ATP luminescence, 48 h;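 also: NT is the 2HG producing partner of a matched IDH1 knockdown line; potency is read from the fitted curve at half-maximal effect; 0% = DMSO-treated cells and -100% = media-only wells without cells; nearly all actives have a fitted effect of over 55% in size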
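Viability by CellTiter-Glo luminescence after 48 h compound exposure at 37C of HT-1080-NT cells (750/well, RPMI, 5% FBS). % activity scaled between DMSO wells and medium-only wells, then curve-fitted and categorized by curve class.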
ELG1 DNA repair: inhibitors of ELG1-dependent DNA repair in HEK293T cells | HEK293T ELG1-luciferase reporter, luminescence, 16 h; DNA damage induced by 5-fluorouridine | Potency, µM (highest dose often 46.1 µM), for the others: at the highest dose activity change, negative = inhibition, usual class: inhibitors | 2.3% of 330,000 active | AID 504467; also: potency is read from the fitted curve at half-maximal effect; nearly all actives have a fitted effect of over 55% in size
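5-Fluorouridine DNA damage + compound/DMSO, 2,000 cells/well, 16 h, 37 °C/5% CO2. ONE-Glo, 30 min RT, luminescence. Readout = decrease in reporter signal.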
DT40 TDP1 CPT: DT40-hTDP1 cell growth loss with CPT. chicken DT40 Tdp1-/-;hTDP1 cells + 20 nM CPT, ATP luminescence, 48 h. Potency, µM (titrated, usually from 46.2 µM), without a hit: at the top dose activity change, negative = growth inhibition, usual class: inhibitors. 12% of 420,000 active. AID 686979; also: potency is read from the fitted curve at half-maximal effect; nearly all actives have a fitted effect of over 55% in size
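Chicken DT40 Tdp1-/- cells complemented with human TDP1, 400 cells/well, exposed to compounds plus 20 nM camptothecin for at least 48 h at 37 C; viability read as ATP content by CellTiter-Glo luminescence.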
An asterisk follows results filed as active; ? = inconclusive; . = no result shown; [ ] = dose if it differs, or a comment. In the library only some 19% were active in any assay of this set; here they are far more common. Unless noted, calls follow the shape of the dose curve; as a rule, active = well fitted curve in the direction sought with a large enough effect; inconclusive = small, poorly fitted or top-dose-only effect, or another doubt; inactive = no such curve, though single readings can be large; an effect the other way counts as inactive or inconclusive. Unless noted, % is scaled to controls: 0 for no effect and ±100 for the full control effect.

SMILES	IL-1B inflam inh	HT1080 IDH1KD tx	TDP1 cell noCPT	HT1080-NT tox	ELG1 DNA repair	DT40 TDP1 CPT
CCOc1ccc(-c2nnc(SCc3nnc(-c4ccccc4)o3)n2-c2ccccc2F)cc1	-3.6	-3.1%	23.1µM*	2.3%	?	16.4µM*
COC(=O)Nc1nc(C)c(C(=O)c2ccccc2)s1	26.0	?	11.6µM*	?	0.0%	8.2µM*
O=C1C=CC(=O)N1c1cccc2cccnc12	-23.3	0.2%	?	1.2%	.	16.4µM*
CCOc1ccc2nc(S(=O)(=O)NC(=O)C3(C)CCN3C(=O)CCc3cccs3)sc2c1 (stereo not given)	54.3	?	-2.2%	11.6%	.	7.3%
CCC(O)(CC)C(=O)NN(C(=O)CCl)c1ccccc1	-81.6*	?	14.6µM*	0.1%	?	13µM*
COCCn1c(=O)c(-c2cn(C)c3ccccc23)nc2cnc(N3CCNCC3)nc21	.	.	11.8%	.	.	1.5%
COc1cccc(COC(=O)CSCC(=O)Nc2ccc(C)cc2)c1OC	-21.5	2.0%	?	-7.8%	.	?
COC(=O)c1sccc1S(=O)(=O)N1CCN(c2ccccc2OC)CC1	.	.	?	.	.	-25.7%
CCNC(=O)c1cc2c(c(-c3cccc(-c4cccc(C(=O)N(C)C)c4)c3)n1)[C@@H](CCO)N(S(=O)C(C)(C)C)C2 (stereo not given in full)	-22.6	5.3%	20.6µM*	6.6%	.	?
NC(Cc1ccc(C(F)(F)F)cc1)c1csc(NC(=O)Nc2ccccc2Oc2ccccc2)n1 (stereo not given)	-59.8*	-6.3%	18.4µM*	?	.	?
COc1ccc(OC)c(NC(=O)c2oc3c(c2C)C(O)CC(C)(C)C3)c1 (stereo not given)	-4.1	-0.2%	?	5.9%	-8.7%	14.6µM*
COc1cc2c(cc1OC)CN(C(=O)CSc1nc(C)cc(C)c1C#N)CC2	?	-9.3%	20.6µM*	-0.4%	2.59µM*	23.1µM*
CCOc1ccc(C2Nc3c(C)cccc3-c3cc(C)nn32)cc1 (stereo not given)	.	.	?	.	.	20.6µM*
CN(C)Cc1c[nH]c2nc[nH]c(=O)c12	4.3	9.4%	0.0%	10.0%	.	-0.7%
COc1ccc(Cl)cc1-c1cc(C(=O)NCc2ccc(F)cc2)[nH]n1	-17.1	?	8.2µM*	-28.4%	.	6.51µM*
Cc1cc(C)nc(Sc2nc(Cl)nc(N(c3ccccc3)c3ccccc3)n2)n1	-96.9*	3.7%	?	-2.5%	?	?
Cc1c(/C=N/NC(=O)COc2ccccc2[N+](=O)[O-])c2ccccc2n1C	44.6	-28.6%	?	-23.6%	?	?
COc1ccc(-c2c(C#N)c(N)nc3c2CCc2ccccc2-3)cc1OC	0.0	20.6µM*	7.31µM*	?	?	8.2µM*
CC(=O)Nc1cccc(C(=O)/C=C/c2ccc(Br)cc2)c1	-107.0*	-1.4%	4.61µM*	?	?	3.26µM*
CCN(Cc1cccc(S(=O)(=O)O)c1)c1ccc(C(=C2C=CC(=[N+](CC)Cc3cccc(S(=O)(=O)O)c3)C=C2)c2ccc(O)cc2S(=O)(=O)O)cc1	.	.	-86.2%	.	.	-92.8%
CCN(CC)CCN=c1c(C)nc(C#N)c(N)n1O	-8.5	10.7%	1.4%	1.4%	.	-4.8%
O=C(ONC1=NCCCCC1)c1c(F)cccc1F	-7.5	-7.9%	?	-21.5%	?	16.4µM*
CN(C)CCN1CCN(C2CN(Cc3ccccc3)S(=O)(=O)C2)CC1 (stereo not given)	20.9	12.2%	2.4%	24.7%	.	-17.1%
Cc1cc(C)cc(NC(=O)C2CCN(c3nnc(-n4c(C)ccc4C)s3)CC2)c1	.	.	?	.	.	-75.2%
O=C1CC(c2ccccc2)Cc2[nH]c(=O)c(C(=O)O)cc21 (stereo not given)	.	.	-16.4%	.	.	5.4%
SMILES	IL-1B inflam inh	HT1080 IDH1KD tx	TDP1 cell noCPT	HT1080-NT tox	ELG1 DNA repair	DT40 TDP1 CPT
S=C(NCCCc1cnc[nH]1)NCCCN(Cc1ccc(Cl)cc1)c1ccc(Br)cc1	.	.	-94.7%	.	.	12.6µM*
COc1ccc(C(C#N)=Cc2ccccc2OC)cc1	26.1	?	5.17µM*	?	.	6.51µM*
COc1cc(NC(=O)c2sc(C)nc2C)c(OC)cc1NC(=O)c1ccccc1	-16.2	10.4%	16.4µM*	-2.7%	14.6µM*	?
O=S(=O)(c1ccccc1)c1ncc(C(F)(F)F)cc1Cl	-106.4*	16.4µM*	3.66µM*	?	?	4.11µM*
Cn1c(=N)n(CC(O)c2cccc3ccccc23)c2ccccc21 (stereo not given)	?	-9.3%[9.24 µM]	13µM*	23.1µM*	-21.8%	14.6µM*
Cc1cccc(C(=O)N2CCN(S(=O)(=O)N3CCCCCC3)CC2)c1	0.0	18.2%	-16.3%	18.3%	-7.4%	-3.3%
Oc1ccc(-c2cnc(-c3ccc(O)cc3)nc2)cc1	-19.2	0.206µM*	?	?	?	2.6%
CC(NCc1ccccc1)c1ccccc1O (stereo not given)	-2.5	3.7%	-1.1%	-24.3%	-5.9%	12.2%
O=C(O)c1cnc2ccc(Cl)cc2n1	26.7	-6.0%	-34.1%	-0.1%	.	-3.3%
Cc1cc(C(=O)NNC(=O)Nc2ccc(Cl)cc2)no1	13.4	0.0%	8.5%	12.0%	1.3%	17.9%
CCOC(=O)C1=CCC(c2cccc3ccccc23)N(S(=O)(=O)c2ccc(C)cc2)C1 (stereo not given)	0.0	-27.9%	18.4µM*	-15.9%	.	14.6µM*
Oc1ccc(/C=N/Nc2ccnc3cc(Cl)ccc23)c(O)c1O	11.3	-5.4%	?	3.0%	3.0%	?
CCN(C)C1CN(Cc2cn(Cc3ccc(Cl)cc3)nn2)S(=O)(=O)C1 (stereo not given)	2.9	-0.3%	-13.4%	22.0%	.	-8.4%
CCN1CCN(Cc2nc3cc(NC(=O)c4cccc([N+](=O)[O-])c4)ccc3n2CC)CC1	.	.	-10.3%	.	.	-11.2%
Cc1cc(C)cc(NC(=O)Nc2c[nH]c(=O)[nH]c2=O)c1	.	.	18.0%	.	.	-10.7%
CSc1cccc(NS(=O)(=O)c2ccccc2)c1	7.6	-4.2%	-3.6%	-15.7%	2.1%	-3.7%
COc1ccc(-n2c(C)c3c(C)nnc(C)c3c2C)cc1OC	22.9	-3.4%	14.6µM*	-1.1%	.	16.4µM*

High-throughput results from PubChem.
